Results filed as inconclusive are left out. Calls of active or inactive are those of the source. Rule for the calls: active = hit-call score of the fitted dose curve at least 0.9, where 1 is the maximum; inconclusive = response in the unintended direction; inactive = score below 0.9.
What was measured:
[1] = target: human Sirtuin 1 (SIRT1), SIRT1 (gene 23411) (UniProt Q96EB6); assay: NVS_ENZ_hSIRT1: NovaScreen (NVS) Enzymatic Assay for human Sirtuin 1 (SIRT1) (AID 2283219)
Summary of the method: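 Cell-free recombinant SIRT1 with a fluorescent substrate; substrate and product separated by electrophoretic mobility shift and read by fluorescence intensity, 1 h after dosing. Primary screen at 25 uM in duplicate; hits re-run in concentration-response up to 50 uM, relative to DMSO.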

[2] = target: human SRC Proto-Oncogene, Non-receptor Tyrosine Kinase (SRC), SRC (gene 6714) (UniProt P12931); assay: NVS_ENZ_hSRC: NovaScreen (NVS) Enzymatic Assay for human SRC Proto-Oncogene, Non-receptor Tyrosine Kinase (SRC) (AID 2283223)
Summary of the method: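 Compounds passing 30% inhibition at 25 uM (duplicate) were titrated to a top concentration of 50 uM. Enzyme activity read by fluorescence with mobility-shift substrate/product separation after 1 h; DMSO baseline.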

[3] = target: human Vascular Endothelial Growth Factor Receptor 1 (VEGFR1), FLT1 (gene 2321) (UniProt P17948); assay: NVS_ENZ_hVEGFR1: NovaScreen (NVS) Enzymatic Assay for human Vascular Endothelial Growth Factor Receptor 1 (VEGFR1) (AID 2283226)
Summary of the method: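 Kinase activity of recombinant human VEGFR1 was read by fluorescence after electrophoretic separation of product from substrate, 1 h post-dosing; initial duplicate single-point testing at 25 uM, followed by concentration-series follow-up, with DMSO as baseline.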

[4] = target: human Vascular Endothelial Growth Factor Receptor 3 (VEGFR3), FLT4 (gene 2324) (UniProt P35916); assay: NVS_ENZ_hVEGFR3: NovaScreen (NVS) Enzymatic Assay for human Vascular Endothelial Growth Factor Receptor 3 (VEGFR3) (AID 2283229)
Summary of the method: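 Chemicals first run in duplicate at 25 uM, with actives re-tested in concentration series to a top of 50 uM. Recombinant VEGFR3 activity measured after 1 h via fluorescence with mobility-shift product separation; inhibition fitted relative to DMSO.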

[5] = target: human Vascular Endothelial Growth Factor Receptor 2 (VEGFR2), KDR (gene 3791) (UniProt P35968); assay: NVS_ENZ_hVEGFR2: NovaScreen (NVS) Enzymatic Assay for human Vascular Endothelial Growth Factor Receptor 2 (VEGFR2) (AID 2283230)
Summary of the method: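 Cell-free recombinant VEGFR2 kinase, fluorescent substrate with electrophoretic mobility-shift separation; read 1 h after dosing. Screened at 25 uM in duplicate, hits to concentration-response up to 50 uM; loss-of-signal versus DMSO.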

Sequence of human Sirtuin 1 (SIRT1), SIRT1 (gene 23411) (Q96EB6 whole entry, looked up): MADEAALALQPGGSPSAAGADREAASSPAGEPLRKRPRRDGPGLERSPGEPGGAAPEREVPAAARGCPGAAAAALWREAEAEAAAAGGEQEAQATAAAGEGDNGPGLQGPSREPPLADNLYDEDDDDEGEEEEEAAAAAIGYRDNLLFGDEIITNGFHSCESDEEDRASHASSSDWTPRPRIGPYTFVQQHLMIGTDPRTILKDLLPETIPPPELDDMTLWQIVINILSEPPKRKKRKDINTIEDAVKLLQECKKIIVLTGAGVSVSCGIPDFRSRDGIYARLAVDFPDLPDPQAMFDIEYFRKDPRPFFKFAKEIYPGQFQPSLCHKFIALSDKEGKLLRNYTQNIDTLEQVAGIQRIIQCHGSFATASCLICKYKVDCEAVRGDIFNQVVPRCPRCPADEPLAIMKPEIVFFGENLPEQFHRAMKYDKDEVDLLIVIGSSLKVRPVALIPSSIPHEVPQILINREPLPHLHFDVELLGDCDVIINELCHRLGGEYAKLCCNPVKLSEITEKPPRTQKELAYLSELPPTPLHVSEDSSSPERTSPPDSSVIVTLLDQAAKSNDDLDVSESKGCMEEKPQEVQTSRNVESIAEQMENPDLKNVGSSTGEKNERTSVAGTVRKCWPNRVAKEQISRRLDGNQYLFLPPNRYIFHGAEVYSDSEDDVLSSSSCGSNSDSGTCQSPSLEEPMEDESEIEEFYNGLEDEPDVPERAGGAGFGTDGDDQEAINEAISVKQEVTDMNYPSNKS
Sequence of human SRC Proto-Oncogene, Non-receptor Tyrosine Kinase (SRC), SRC (gene 6714) (P12931 whole entry, looked up): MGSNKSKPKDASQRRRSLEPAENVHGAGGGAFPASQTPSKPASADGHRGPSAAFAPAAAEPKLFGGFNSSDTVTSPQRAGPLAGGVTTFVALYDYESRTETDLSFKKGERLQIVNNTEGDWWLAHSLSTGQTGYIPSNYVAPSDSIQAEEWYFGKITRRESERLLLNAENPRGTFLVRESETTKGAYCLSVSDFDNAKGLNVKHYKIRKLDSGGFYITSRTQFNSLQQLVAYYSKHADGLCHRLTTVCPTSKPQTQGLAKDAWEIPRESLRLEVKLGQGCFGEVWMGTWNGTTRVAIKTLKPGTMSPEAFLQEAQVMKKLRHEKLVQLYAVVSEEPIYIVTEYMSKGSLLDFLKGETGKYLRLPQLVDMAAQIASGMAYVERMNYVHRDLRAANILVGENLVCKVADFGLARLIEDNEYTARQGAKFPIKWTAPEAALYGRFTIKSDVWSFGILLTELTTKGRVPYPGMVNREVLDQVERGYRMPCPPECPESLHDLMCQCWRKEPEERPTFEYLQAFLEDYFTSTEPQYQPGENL
Sequence of human Vascular Endothelial Growth Factor Receptor 2 (VEGFR2), KDR (gene 3791) (P35968 whole entry, looked up): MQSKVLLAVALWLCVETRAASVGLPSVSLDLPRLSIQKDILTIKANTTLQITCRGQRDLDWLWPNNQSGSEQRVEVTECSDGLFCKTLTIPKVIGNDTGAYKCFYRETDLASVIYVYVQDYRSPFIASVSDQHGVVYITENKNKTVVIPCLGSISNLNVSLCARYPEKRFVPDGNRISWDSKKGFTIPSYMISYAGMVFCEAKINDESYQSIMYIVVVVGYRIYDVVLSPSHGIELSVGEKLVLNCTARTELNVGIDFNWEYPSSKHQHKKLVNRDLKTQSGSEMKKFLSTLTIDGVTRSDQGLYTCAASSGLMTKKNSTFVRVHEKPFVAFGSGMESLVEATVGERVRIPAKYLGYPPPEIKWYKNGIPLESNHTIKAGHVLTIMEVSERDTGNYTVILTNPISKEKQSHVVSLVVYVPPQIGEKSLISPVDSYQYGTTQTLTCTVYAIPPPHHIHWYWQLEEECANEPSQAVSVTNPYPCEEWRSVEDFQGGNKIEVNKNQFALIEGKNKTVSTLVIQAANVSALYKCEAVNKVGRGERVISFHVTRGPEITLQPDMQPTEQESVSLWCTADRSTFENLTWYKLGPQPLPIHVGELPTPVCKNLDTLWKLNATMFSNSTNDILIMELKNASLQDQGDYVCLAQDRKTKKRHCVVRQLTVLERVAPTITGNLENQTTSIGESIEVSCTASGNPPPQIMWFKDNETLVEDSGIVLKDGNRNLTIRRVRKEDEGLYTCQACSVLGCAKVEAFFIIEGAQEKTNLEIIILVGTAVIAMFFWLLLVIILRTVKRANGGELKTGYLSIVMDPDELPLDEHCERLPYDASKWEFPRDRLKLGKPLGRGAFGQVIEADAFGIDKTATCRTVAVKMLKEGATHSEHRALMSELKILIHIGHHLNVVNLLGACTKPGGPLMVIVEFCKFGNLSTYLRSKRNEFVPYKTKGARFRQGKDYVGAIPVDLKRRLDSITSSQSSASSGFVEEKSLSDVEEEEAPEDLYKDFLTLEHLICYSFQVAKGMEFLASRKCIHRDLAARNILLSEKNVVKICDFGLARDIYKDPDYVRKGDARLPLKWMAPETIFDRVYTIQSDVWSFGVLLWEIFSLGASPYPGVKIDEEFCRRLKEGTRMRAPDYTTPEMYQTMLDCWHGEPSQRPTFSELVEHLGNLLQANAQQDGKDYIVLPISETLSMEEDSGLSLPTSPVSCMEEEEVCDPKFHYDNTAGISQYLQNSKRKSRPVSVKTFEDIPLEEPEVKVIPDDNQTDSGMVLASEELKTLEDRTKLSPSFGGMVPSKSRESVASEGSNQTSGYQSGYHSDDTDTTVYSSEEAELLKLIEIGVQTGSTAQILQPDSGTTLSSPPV
Sequence of human Vascular Endothelial Growth Factor Receptor 1 (VEGFR1), FLT1 (gene 2321) (P17948 whole entry, looked up): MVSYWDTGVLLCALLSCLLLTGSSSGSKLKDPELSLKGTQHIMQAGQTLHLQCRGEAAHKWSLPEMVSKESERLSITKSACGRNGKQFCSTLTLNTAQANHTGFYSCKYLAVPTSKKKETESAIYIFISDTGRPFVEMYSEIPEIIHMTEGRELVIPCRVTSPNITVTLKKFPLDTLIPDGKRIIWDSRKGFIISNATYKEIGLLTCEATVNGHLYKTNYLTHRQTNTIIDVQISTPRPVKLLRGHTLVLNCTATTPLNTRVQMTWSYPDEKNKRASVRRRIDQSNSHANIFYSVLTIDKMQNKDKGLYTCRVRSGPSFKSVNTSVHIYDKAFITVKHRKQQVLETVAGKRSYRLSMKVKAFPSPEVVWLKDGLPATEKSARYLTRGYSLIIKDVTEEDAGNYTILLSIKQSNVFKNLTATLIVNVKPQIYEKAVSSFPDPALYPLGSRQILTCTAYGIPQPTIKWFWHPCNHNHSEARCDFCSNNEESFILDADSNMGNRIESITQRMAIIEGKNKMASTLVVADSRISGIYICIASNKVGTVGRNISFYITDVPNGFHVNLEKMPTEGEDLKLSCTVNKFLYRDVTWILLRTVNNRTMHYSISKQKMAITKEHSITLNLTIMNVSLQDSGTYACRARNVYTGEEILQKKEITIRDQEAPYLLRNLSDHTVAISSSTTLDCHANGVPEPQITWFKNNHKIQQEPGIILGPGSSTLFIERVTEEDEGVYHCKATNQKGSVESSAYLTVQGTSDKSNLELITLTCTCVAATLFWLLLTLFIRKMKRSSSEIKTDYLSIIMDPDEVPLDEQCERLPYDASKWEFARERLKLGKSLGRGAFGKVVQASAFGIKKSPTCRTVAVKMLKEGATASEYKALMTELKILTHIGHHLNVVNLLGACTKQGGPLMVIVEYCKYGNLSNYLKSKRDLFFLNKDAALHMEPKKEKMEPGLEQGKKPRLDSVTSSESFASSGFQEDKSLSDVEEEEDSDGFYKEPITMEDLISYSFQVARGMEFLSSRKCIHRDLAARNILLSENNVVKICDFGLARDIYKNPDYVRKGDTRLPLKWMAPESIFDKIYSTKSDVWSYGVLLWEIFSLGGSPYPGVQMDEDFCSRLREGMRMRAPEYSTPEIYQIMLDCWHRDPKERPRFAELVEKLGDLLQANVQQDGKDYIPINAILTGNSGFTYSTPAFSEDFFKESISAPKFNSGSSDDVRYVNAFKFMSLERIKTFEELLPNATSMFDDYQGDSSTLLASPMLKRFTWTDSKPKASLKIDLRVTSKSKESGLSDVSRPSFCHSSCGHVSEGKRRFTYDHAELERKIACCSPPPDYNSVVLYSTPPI

For `O=C1C2CC=CCC2C(=O)N1SC(Cl)(Cl)Cl` (configuration not stated), which AC50 [1] is on record?
The AC50 was 13.3 µM (active).

`CN=C=S` was tested. Which outcome [1] did it give?
Its outcome is “inactive”.

For `CC(C)(C)C(=O)C(Oc1ccc(Cl)cc1)n1cncn1` (configuration not stated), which outcome [2] is on record?
Its outcome is “inactive”.

`CCCN(CC)CC1COC2(CCC(C(C)(C)C)CC2)O1` (configuration not stated) was tested. Which outcome [2] did it give?
The outcome was “inactive”.

With `C=CCOC(=O)C(C)(C)OC(=O)c1cc(-n2c(=O)cc(C(F)(F)F)n(C)c2=O)ccc1Cl` as the compound, how does the outcome [3] read?
The outcome was “inactive”.

With `CS(=O)(=O)c1ccc(C(=O)C2C(=O)CCCC2=O)c([N+](=O)[O-])c1` as the compound, how does the outcome [4] read?
The outcome was “inactive”.

For `Clc1nc(Cl)nc(Nc2ccccc2Cl)n1`, which outcome [5] is on record?
Its outcome is “inactive”.
